Experimental data published in paper PMC7862700, “An all-to-all approach to the identification of sequence-specific readers for epigenetic DNA modifications on cytosine”.

Assays:
Test in all cases: DAPPL (digital affinity profiling via proximity ligation, sequencing); 10 mM Tris-HCl pH 7.5, 50 mM NaCl, 1 mM DTT, 4% glycerol, room temperature, 30 min; GST-TFs on glutathione beads, 16-mer random dsDNA library, 0.1% formaldehyde crosslink after washing; high values mean tight binding
FLI1 = target: T1, FLI1 (Homo sapiens, UniProt Q01543 1-452); conditions: protein: recombinant; tags: N-terminal GST; dsDNA, one strand shown
T1 sequence: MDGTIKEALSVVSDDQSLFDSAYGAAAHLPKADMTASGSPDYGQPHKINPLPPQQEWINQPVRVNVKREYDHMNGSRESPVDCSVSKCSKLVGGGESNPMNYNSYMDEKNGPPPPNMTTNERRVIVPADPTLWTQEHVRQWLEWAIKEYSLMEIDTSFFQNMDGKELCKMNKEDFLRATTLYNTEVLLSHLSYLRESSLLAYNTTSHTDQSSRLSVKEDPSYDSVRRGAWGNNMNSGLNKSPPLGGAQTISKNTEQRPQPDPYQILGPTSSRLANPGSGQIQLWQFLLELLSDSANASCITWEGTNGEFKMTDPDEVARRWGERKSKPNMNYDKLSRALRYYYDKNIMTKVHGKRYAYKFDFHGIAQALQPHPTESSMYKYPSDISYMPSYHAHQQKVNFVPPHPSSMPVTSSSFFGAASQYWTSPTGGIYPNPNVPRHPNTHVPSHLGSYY
Method in brief: (§1)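 Pools were built from human transcription factors expressed in yeast as GST fusions, captured on glutathione beads and DNA-barcoded, along with a tag-only sample. Incubation with 200 nmole of a 16-mer random double-stranded DNA library lasted 30 min at room temperature in Tris/NaCl/DTT/glycerol buffer, and was followed by washing, 0.1% formaldehyde crosslinking, proximity ligation, PCR amplification and Illumina NextSeq500 sequencing. Binding signal is the quotient of each hexamer's read frequency for a factor and its frequency for the tag-only sample.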

ELK1 = target: T2, ELK1 (Homo sapiens, UniProt P19419 1-428); conditions: protein: recombinant; tags: N-terminal GST; dsDNA, one strand shown
T2 sequence: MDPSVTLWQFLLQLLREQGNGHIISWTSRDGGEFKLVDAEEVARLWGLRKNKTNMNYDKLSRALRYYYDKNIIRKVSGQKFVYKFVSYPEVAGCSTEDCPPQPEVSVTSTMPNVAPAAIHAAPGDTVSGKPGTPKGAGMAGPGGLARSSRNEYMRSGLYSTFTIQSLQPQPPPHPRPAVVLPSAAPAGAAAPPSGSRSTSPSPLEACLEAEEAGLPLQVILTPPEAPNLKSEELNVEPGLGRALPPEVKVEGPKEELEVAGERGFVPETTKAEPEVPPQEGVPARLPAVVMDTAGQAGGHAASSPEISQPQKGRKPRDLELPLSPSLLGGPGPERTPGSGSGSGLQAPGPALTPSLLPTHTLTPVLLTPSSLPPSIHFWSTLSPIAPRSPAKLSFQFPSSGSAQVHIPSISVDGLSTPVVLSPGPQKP
Method in brief: as §1

GABPA = target: T3, GABPA (Homo sapiens, UniProt Q06546 1-454); conditions: protein: recombinant; tags: N-terminal GST; dsDNA, one strand shown
T3 sequence: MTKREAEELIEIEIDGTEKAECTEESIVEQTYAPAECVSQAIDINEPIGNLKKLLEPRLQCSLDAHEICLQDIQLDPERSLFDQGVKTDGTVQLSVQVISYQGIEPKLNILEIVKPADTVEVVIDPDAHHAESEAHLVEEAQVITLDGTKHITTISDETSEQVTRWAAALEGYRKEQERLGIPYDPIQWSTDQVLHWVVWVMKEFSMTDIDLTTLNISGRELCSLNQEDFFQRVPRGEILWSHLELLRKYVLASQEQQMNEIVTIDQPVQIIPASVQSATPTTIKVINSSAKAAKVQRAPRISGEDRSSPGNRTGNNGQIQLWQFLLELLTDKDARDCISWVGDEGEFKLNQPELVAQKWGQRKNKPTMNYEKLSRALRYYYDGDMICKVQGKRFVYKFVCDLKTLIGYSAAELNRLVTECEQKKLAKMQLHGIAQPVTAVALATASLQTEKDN
Method in brief: as §1

ERG = target: T4, ERG (Homo sapiens, UniProt P11308 1-479); conditions: protein: recombinant; tags: N-terminal GST; dsDNA, one strand shown
T4 sequence: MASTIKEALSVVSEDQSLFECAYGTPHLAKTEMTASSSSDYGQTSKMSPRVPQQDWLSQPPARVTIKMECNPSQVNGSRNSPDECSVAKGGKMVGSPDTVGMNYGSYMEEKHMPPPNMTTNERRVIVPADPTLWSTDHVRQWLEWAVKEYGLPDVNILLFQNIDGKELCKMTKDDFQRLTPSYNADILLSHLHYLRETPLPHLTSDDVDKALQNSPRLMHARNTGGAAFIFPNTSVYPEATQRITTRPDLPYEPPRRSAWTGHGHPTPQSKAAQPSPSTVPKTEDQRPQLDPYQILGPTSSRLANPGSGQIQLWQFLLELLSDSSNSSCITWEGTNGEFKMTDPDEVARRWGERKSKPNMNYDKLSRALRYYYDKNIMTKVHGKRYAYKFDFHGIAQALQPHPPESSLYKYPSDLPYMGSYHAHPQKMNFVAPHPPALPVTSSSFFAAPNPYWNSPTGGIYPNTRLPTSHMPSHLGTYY
Method in brief: as §1

ELF1 = ELF1 (Homo sapiens, UniProt P32519 1-619); conditions: protein: recombinant; tags: N-terminal GST; dsDNA, one strand shown
Chain of ELF1 (P32519 whole entry): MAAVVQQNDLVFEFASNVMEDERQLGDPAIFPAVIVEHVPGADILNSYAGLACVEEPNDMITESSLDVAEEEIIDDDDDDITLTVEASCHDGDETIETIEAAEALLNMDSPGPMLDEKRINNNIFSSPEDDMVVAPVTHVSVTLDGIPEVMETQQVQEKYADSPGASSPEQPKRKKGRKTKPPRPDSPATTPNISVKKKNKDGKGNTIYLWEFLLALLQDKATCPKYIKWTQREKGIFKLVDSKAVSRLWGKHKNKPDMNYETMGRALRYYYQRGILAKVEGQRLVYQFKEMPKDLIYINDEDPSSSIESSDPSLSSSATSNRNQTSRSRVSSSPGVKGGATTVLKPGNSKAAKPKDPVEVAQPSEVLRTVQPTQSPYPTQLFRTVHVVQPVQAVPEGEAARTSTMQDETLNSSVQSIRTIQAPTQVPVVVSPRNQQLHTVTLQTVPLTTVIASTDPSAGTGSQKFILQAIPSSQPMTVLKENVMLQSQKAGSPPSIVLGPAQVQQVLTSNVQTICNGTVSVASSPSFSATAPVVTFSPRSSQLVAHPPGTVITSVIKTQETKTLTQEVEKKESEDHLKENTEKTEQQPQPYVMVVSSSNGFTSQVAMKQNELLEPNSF
Method in brief: as §1

EHF = target: T5, EHF (Homo sapiens, UniProt Q9NZC4 1-300); conditions: protein: recombinant; tags: N-terminal GST; dsDNA, one strand shown
T5 sequence: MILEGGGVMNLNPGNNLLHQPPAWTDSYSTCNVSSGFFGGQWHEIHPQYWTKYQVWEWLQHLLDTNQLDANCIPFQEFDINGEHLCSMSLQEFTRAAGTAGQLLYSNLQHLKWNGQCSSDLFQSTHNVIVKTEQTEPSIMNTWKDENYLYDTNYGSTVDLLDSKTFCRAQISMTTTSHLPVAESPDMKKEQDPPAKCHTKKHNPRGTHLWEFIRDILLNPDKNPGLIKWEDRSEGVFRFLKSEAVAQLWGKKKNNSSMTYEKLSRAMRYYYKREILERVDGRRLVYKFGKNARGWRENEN
Method in brief: as §1

SPI1 = SPI1 (Homo sapiens, UniProt P17947 1-270); conditions: protein: recombinant; tags: N-terminal GST; dsDNA, one strand shown
Method in brief: as §1

SPIB = SPIB (Homo sapiens, UniProt Q01892 1-262); conditions: protein: recombinant; tags: N-terminal GST; dsDNA, one strand shown
Chain of SPIB (Q01892 whole entry): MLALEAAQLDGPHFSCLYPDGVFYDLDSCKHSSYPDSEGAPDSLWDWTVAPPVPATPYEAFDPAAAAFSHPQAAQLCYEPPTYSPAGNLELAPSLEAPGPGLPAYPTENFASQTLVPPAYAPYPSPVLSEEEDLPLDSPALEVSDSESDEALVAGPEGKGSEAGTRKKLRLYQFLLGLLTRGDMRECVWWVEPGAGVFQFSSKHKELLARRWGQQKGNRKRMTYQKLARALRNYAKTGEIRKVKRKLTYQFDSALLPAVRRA
Method in brief: as §1

ELK3 = target: T6, ELK3 (Homo sapiens, UniProt P41970 1-407); conditions: protein: recombinant; tags: N-terminal GST; dsDNA, one strand shown
T6 sequence: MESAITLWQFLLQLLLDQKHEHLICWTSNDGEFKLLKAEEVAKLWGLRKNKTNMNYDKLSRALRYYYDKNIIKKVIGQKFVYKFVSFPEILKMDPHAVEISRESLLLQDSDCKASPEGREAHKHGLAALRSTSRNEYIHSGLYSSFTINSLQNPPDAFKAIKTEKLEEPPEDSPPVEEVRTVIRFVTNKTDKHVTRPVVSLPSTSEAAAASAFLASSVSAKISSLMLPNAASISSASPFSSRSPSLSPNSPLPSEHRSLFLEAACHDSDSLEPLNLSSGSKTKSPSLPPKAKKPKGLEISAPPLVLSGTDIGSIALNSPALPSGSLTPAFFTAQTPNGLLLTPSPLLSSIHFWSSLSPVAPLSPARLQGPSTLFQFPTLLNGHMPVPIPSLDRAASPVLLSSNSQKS
Method in brief: as §1

FEV = target: T7, FEV (Homo sapiens, UniProt Q99581 1-238); conditions: protein: recombinant; tags: N-terminal GST; dsDNA, one strand shown
T7 sequence: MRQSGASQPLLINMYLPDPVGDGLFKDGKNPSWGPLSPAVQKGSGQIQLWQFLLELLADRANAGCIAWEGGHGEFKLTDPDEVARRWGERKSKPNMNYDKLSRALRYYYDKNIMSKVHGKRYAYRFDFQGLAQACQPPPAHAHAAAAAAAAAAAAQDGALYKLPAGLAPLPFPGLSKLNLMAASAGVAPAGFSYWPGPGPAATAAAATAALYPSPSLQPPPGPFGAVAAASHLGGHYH
Method in brief: as §1

ETV5 = ETV5 (Homo sapiens, UniProt P41161 1-510); conditions: protein: recombinant; tags: N-terminal GST; dsDNA, one strand shown
Chain of ETV5 (P41161 whole entry): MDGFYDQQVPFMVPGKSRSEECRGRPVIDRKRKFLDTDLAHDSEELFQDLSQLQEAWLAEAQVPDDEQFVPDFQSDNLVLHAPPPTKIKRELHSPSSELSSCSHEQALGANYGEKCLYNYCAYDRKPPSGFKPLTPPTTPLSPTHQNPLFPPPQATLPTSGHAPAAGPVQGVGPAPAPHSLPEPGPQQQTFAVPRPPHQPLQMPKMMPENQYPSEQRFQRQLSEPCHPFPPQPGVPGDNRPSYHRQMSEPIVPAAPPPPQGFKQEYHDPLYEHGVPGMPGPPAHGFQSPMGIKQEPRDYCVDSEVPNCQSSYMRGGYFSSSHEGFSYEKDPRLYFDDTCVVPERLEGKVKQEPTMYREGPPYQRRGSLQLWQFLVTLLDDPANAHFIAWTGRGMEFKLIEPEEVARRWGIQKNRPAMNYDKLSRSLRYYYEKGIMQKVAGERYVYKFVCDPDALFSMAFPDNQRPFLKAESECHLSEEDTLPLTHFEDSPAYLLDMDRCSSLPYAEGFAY
Method in brief: as §1

HSF1 = HSF1 (Homo sapiens, UniProt Q00613 1-529); conditions: protein: recombinant; tags: N-terminal GST; chain copies: 3; dsDNA, one strand shown
Chain of HSF1 (Q00613 whole entry): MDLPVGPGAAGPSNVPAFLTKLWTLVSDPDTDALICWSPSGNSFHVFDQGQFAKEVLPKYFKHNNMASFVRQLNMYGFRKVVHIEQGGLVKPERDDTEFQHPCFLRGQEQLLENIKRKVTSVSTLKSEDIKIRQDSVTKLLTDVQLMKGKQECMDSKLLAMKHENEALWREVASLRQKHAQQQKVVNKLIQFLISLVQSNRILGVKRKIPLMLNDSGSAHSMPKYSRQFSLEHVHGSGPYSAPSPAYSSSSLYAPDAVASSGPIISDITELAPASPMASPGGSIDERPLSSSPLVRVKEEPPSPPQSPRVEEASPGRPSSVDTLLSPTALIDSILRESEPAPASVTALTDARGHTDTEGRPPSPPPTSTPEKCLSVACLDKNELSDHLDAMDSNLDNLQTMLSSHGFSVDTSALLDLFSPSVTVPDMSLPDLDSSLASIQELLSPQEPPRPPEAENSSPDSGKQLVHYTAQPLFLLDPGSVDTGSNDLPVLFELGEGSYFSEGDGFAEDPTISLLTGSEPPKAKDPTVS
Method in brief: as §1

SPIC = target: T8, SPIC (Homo sapiens, UniProt Q8N5J4 1-248); conditions: protein: recombinant; tags: N-terminal GST; dsDNA, one strand shown
T8 sequence: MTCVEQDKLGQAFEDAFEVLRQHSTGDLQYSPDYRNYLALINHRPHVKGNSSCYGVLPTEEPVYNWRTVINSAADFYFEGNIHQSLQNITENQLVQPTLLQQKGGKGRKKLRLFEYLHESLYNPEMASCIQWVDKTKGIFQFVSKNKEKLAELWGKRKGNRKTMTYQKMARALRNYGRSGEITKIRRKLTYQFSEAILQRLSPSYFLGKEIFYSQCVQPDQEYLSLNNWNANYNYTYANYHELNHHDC
Method in brief: as §1

ELF4 = ELF4 (Homo sapiens, UniProt Q99607 1-663); conditions: protein: recombinant; tags: N-terminal GST; dsDNA, one strand shown
Chain of ELF4 (Q99607 whole entry): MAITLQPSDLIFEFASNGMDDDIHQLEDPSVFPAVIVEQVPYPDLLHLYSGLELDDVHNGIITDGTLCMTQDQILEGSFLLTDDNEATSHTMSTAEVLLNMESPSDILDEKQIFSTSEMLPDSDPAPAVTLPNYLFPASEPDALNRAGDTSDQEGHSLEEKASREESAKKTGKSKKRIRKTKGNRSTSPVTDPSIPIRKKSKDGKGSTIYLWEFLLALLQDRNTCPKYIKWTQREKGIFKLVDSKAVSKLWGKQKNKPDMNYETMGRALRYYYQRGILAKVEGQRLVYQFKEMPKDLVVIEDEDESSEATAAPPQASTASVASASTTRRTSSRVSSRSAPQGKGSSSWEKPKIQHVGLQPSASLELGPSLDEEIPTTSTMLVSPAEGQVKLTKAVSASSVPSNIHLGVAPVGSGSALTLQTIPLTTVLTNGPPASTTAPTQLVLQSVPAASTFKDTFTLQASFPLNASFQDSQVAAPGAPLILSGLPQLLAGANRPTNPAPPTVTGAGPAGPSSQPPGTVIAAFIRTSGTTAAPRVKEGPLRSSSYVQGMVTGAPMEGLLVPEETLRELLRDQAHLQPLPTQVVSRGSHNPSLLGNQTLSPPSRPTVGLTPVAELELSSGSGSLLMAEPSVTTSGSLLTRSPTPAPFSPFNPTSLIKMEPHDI
Method in brief: as §1

ELK4 = target: T9, ELK4 (Homo sapiens, UniProt P28324-2 1-405); conditions: protein: recombinant; tags: N-terminal GST; dsDNA, one strand shown
T9 sequence: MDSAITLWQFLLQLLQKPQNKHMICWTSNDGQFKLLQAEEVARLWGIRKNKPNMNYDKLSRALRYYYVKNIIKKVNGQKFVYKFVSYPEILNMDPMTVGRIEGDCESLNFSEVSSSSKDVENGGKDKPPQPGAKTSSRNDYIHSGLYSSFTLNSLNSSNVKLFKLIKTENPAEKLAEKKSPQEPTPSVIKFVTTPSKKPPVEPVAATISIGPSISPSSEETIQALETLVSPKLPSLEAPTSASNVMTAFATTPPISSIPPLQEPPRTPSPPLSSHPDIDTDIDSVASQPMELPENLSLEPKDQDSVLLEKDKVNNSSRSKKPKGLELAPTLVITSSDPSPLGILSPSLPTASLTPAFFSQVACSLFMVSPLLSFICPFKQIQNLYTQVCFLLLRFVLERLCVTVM
Method in brief: as §1

ETV2 = target: T10, ETV2 (Homo sapiens, UniProt O00321 1-342); conditions: protein: recombinant; tags: N-terminal GST; dsDNA, one strand shown
T10 sequence: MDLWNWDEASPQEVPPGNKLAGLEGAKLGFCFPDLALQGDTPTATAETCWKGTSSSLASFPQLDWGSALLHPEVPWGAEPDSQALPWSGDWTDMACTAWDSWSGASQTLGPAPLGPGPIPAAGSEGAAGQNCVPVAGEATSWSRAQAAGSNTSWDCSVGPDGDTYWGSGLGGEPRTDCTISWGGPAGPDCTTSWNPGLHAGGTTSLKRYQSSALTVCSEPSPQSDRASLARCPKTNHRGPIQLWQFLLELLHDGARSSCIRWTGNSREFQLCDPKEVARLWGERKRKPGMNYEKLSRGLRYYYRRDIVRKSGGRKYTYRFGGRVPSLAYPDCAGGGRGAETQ
Method in brief: as §1

ELF3 = target: T11, ELF3 (Homo sapiens, UniProt P78545 1-371); conditions: protein: recombinant; tags: N-terminal GST; dsDNA, one strand shown
T11 sequence: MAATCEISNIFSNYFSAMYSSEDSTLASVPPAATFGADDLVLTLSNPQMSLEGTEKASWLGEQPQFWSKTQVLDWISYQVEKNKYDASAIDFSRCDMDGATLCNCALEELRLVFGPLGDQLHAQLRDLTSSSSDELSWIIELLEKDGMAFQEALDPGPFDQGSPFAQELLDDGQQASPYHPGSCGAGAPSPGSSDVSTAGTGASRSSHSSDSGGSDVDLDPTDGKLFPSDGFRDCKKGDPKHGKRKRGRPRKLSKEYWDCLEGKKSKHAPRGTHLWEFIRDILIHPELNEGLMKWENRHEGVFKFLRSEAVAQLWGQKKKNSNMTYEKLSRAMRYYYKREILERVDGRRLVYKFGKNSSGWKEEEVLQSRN
Method in brief: as §1

ETV1 = ETV1 (Homo sapiens, UniProt P50549 1-477); conditions: protein: recombinant; tags: N-terminal GST; dsDNA, one strand shown
Chain of ETV1 (P50549 whole entry): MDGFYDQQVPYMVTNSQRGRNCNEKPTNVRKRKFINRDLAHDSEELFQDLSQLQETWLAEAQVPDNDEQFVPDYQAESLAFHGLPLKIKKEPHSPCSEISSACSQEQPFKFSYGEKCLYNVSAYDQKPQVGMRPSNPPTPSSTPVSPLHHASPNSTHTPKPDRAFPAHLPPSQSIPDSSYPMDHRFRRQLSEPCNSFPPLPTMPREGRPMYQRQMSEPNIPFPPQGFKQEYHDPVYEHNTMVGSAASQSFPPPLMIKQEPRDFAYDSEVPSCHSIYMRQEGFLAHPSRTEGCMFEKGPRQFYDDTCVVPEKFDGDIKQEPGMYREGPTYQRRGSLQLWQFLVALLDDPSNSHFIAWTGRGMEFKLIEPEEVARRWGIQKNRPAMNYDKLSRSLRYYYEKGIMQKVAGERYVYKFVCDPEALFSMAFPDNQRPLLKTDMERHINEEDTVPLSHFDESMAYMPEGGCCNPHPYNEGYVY
Method in brief: as §1

Which binding signal (FLI1) does the source give for ATGTGC here?
Its binding signal is 1.05 fold enrichment (6-mer frequency, TF over GST control).

And the binding signal (ELK1)?
The binding signal was 1.1 fold enrichment (6-mer frequency, TF over GST control).

And the binding signal (GABPA)?
Its binding signal is 1.1 fold enrichment (6-mer frequency, TF over GST control).

What about the binding signal (ERG) of the same sequence?
The binding signal was 1.14 fold enrichment (6-mer frequency, TF over GST control).

And the binding signal (ELF1)?
The binding signal was 1.19 fold enrichment (6-mer frequency, TF over GST control).

And the binding signal (EHF)?
The binding signal was 1.05 fold enrichment (6-mer frequency, TF over GST control).

What about the binding signal (SPI1) of the same sequence?
Its binding signal is 1.06 fold enrichment (6-mer frequency, TF over GST control).

And the binding signal (SPIB)?
The binding signal was 1.15 fold enrichment (6-mer frequency, TF over GST control).

And the binding signal (ELK3)?
The binding signal was 1.09 fold enrichment (6-mer frequency, TF over GST control).

And the binding signal (FEV)?
Its binding signal is 1.16 fold enrichment (6-mer frequency, TF over GST control).

And the binding signal (ETV5)?
The binding signal was 1.16 fold enrichment (6-mer frequency, TF over GST control).

What about the binding signal (HSF1) of the same sequence?
Its binding signal is 1.02 fold enrichment (6-mer frequency, TF over GST control).

What about the binding signal (SPIC) of the same sequence?
Its binding signal is 1.17 fold enrichment (6-mer frequency, TF over GST control).

What about the binding signal (ELF4) of the same sequence?
The binding signal was 1.17 fold enrichment (6-mer frequency, TF over GST control).

And the binding signal (ELK4)?
Its binding signal is 1.21 fold enrichment (6-mer frequency, TF over GST control).

What about the binding signal (ETV2) of the same sequence?
The binding signal was 1.11 fold enrichment (6-mer frequency, TF over GST control).

And the binding signal (ELF3)?
The binding signal was 1.1 fold enrichment (6-mer frequency, TF over GST control).

What about the binding signal (ETV1) of the same sequence?
The binding signal was 1.05 fold enrichment (6-mer frequency, TF over GST control).
